Active and inactive are the calls of the source. How the source made its calls: active means hit-call score of the fitted dose curve at least 0.9, where 1 is the maximum; inactive means score below 0.9.
read-out: Cytochrome P450 4A22 (Homo sapiens) (UniProt Q5TCH4); experiment: LTEA_HepaRG_CYP4A22: Life Technologies and Expression Analysis (LTEA) Assay for Cytochrome P450 4A22 (CYP4A22) using HepaRG (AID 2283495); settings: mRNA level, 48 h; actives raise or lower the signal
Procedure: LTEA_HepaRG is a cell based, multiplexed-readout assay that uses HepaRG, a human liver cell line, with measurements taken at 48 hours after chemical dosing on a 96-well plate.LTEA_HepaRG_CYP4A22 is one of 102 assay component(s) measured in the LTEA HepaRG cell culture assay. It is a marker of NR mediated metabolism.Data from the assay component LTEA_HepaRG_CYP4A22 was analyzed into 1 endpoint. This assay endpoint, LTEA_HepaRG_CYP4A22, was analyzed with bidirectional fitting relative to DMSO as the negative control and baseline of activity. Using a type of inducible reporter, measures of mRNA induction for gain or loss-of-signal activity can be used to understand regulation of transcription factor activity. To generalize the intended target to other relatable targets, this assay endpoint is annotated to the cyp intended target family, where the subfamily is xenobiotic metabolism.
A total of 1060 chemcials from the ToxCast library were tested in eight-point concentration-response experiments. Cell culture and cytotoxicity assays were conducted at Thermo Fisher Scientific's Custom Services facility (Madison, WI). A single lot of human HepaRG cells (Thermo Fisher Scientific, Frederick, MD) was used for the cell culture experiments. 96-well format collagen type I coated plates of human HepaRG cells were prepared using established methods. Briefly, cryopreserved HepaRG cells were thawed, plated at a density of approximately 100,000 cells/well in HepaRG Thaw, Plate, and General Purpose media (HPRG770, Thermo Fisher Scientific), and incubated for 48 hours. 0.5% DMSO was selected as vehicle control to balance the requisite need of DMSO in HepaRG cultures to maintain differentiation (for example, baseline metabolism, proportions of hepatocytes vs. cholangiocytes), while enabling further hepatic receptor pathway activation (for example, PXR and CAR) in response to chemical exposure. 48 hours after plating, the culture medium was replaced with HepaRG Serum-Free Incudtion Media. Cells were exposed to each test chemical in duplicate and maintained in CO2 incubators for another 48 hours. Chemical plates were thawed to room temperature and 200x concentrations of treatment groups were prepared. 8-point conentration-reponse curves were made with the highest exposure at 100 uM, followed by half-log dilutions, all in 0.5% DMSO. Each test plate contained variouse controls, induction positive controls (1mM phenobarbital), cytotoxicity positive controls ([…] aflatoxin B1), vehicle controls (0.5% DMSO), and total lysis controls (0.5% DMSO). Cell morphology images were taken using an Essen IncuCyte FLR automated microscope, with six 96-well plates imaged in about 24 minutes. Images were captured and exported and JPEG files. Spent culture media was transfered to black-well plates for the LDH assay, and remaining media was sorted at -80 C for later use. Cells were treated with RLT buffer and frozen until shipped for gene expression analysis. Total RNA was isolated from the cell suspension in 75 uL of Buffer RLT (Qiagen, Germantown, MD 20874) by Quintiles/Expression Analysis (Durham, NC) using a custom isolation procedure. Total RNA from each plate well was transferred to a preamplification plate. Fluidigm's 96.96 Dynamic ArrayTM (Fluidigm, Amsterdam, the Netherlands) technology was used for gene expression analyses by quantitative reverse transcription polymerase chain reaction (qRT-PCR, performed by Quintiles/Expression Analysis, Durham, NC)89. Standard TaqManTM Assays (Applied Biosystems/ThermoFisher Scientific, Foster City, CA) were used to assess the expression of 93 genes selected based on their selectivity and sensitivity to important hepatic receptors known to be modulated by environmental chemicals; importance in human hepatocyte functionality; and hepatotoxicity. […]

Compound	outcome	AC50
OCCN(CCO)CCO	inactive	
Clc1cccc(Cl)c1Cl	inactive	
Oc1cc(Cl)c(Cl)cc1Cl	inactive	
Cc1cc(C)cc(C)c1	inactive	
N#Cc1cccnc1	inactive	
O=C(O)C1(c2ccc3c(c2)OC[C@H](Cc2ccc(-c4ccccc4)cc2)[C@H]3O)CCCC1	inactive	
CC(C)O.CC(C)O.OCCN(CCO)CCO.OCCN(CCO)CCO.[Ti]	inactive	
Clc1cccc(Cl)c1	inactive	
O=C(N[C@H]1CN2CCC1CC2)c1ccc2c(c1)OCCO2	inactive	
CC(C)(C)c1ccccc1O	inactive	
COc1ccccc1N	inactive	
CCCCCCCCCCCCc1cccc(S(=O)(=O)O)c1		25.6 µM (active)
